Laboratory results reported in PubChem BioAssay AID763 (NMMLSC, 2007).
Unmarked numbers belong to inactive results. How the calls were made is not given here.

Molecular target: fMet-Leu-Phe receptor (Homo sapiens) (UniProt P21462)
Experiment: FPR1 fluorescent ligand binding inhibitors, SAR follow-up, selectivity assay for FPRL1 ligand SAR project, cell-based, single concentration (AID 763)
Details: FPR1-expressing cells, hits give high values; at 5.4 µM unless noted

fMet-Leu-Phe receptor (Homo sapiens), sequence (P21462 whole entry, looked up): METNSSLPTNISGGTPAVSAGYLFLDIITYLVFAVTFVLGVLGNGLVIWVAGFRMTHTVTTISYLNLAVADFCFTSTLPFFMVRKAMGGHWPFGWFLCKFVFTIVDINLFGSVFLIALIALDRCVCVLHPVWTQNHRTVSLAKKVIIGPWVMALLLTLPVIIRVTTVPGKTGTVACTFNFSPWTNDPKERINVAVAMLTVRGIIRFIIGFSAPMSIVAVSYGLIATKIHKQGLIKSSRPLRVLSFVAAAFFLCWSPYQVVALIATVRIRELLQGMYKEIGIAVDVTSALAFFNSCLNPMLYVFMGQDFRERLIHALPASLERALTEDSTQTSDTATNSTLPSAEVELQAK

Row | Structure (SMILES) | inhibition
1 | COc1cccc(-c2cc(C(F)(F)F)nc(N3CCN(c4ccccc4)CC3)n2)c1 | -7.4%
2 | COc1ccc(-c2nc(N3CCN(C)CC3)[nH]c(=O)c2C#N)cc1 | -1.7% [at 6.8 µM]
3 | O=C1CC(c2ccco2)Cc2nc(N3CCN(Cc4ccccc4)CC3)ncc21 (stereo not drawn) | 5.5% [at 5.7 µM]
4 | Clc1ccccc1-c1nc(N2CCN(c3ccccc3)CC2)nc2ccc(Br)cc12 | 1.5% [at 4.6 µM]
5 | COc1ccc(-c2cn3cccnc3n2)cc1NC(=O)c1ccccc1F | 2.4% [at 6.1 µM]
6 | Cc1ccc(C(=O)N2CCN(c3nc(-c4ccccc4)c4cc(Br)ccc4n3)CC2)cc1 | -4.3% [at 4.6 µM]
7 | O=C(O)CCCC(=O)N1CCN(c2nc(-c3ccccc3Cl)c3cc(Br)ccc3n2)CC1 | 1.9% [at 4.3 µM]
8 | COc1ccc(-c2cc(-c3ccc(F)cc3)nc(N3CCN(C)CC3)n2)cc1 | -4.8% [at 5.9 µM]
9 | O=C(c1ccccc1Cl)N1CCN(c2nc(-c3ccccc3)c3cc(Cl)ccc3n2)CC1 | -3.1% [at 4.8 µM]
10 | Cc1ccc(-c2cn3cccnc3n2)cc1NC(=O)C(C)C | 3.7% [at 7.6 µM]
11 | Cc1ccc(-c2cc(C(F)F)nc(N3CCN(c4ccccc4)CC3)n2)cc1 | -2.2% [at 5.8 µM]
12 | O=C(c1cccc(F)c1)N1CCN(c2nc(-c3cccs3)cc(C(F)(F)F)n2)CC1 | 1.1% [at 5.1 µM]
13 | COc1cc(OC)cc(C(=O)Nc2cc(-c3cn4cccnc4n3)ccc2OC)c1 | 4.4% [at 5.5 µM]
